Compound activity from PubChem.
Hits are enriched below; roughly 6.9% of the tested compounds scored in any of these assays.
BAZ2B block: BAZ2B (human) inhibition | AlphaScreen BAZ2B-H3K14Ac peptide displacement | Potency, µM (top dose mostly 114 µM), for inactives: top-dose activity change, negative = inhibition, hits mostly inhibitors | 360,000 tested, 4.4% active; also: % is scaled to controls: 0 for no effect and ±100 for the full control effect; nearly all actives have a fitted effect of over 60% in size
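In this displacement format the biotinylated H3(5-23) peptide acetylated at Lys14 serves as ligand at 50 nM, with BAZ2B at 50 nM in PBS pH 7.4 containing 0.01% Tween-20. Donor and acceptor beads are 10 ug/mL final.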
PLK1 PBD inh: PLK1 (human) polo-box domain binding inhibition. Potency, µM, without a hit: max response, negative = inhibition, most hits filed as inhibitors. Plk1 PBD binding of FITC phosphopeptide, fluorescence polarization. P53350. 360,000 tested, 2.8% active. AID 720504; also: series mostly up to about 57 µM; % is scaled to controls: 0 for no effect and ±100 for the full control effect; nearly all actives have a fitted effect of over 65% in size
HP1b chromo inh: HP1-beta chromodomain-methylated histone interaction inhibition. P83916. AlphaScreen HP1-beta / biotin-H3K9me3 peptide binding. Potency, µM (top dose mostly 114 µM), for the others: at the highest dose activity change, negative = inhibition, hits mostly inhibitors. 390,000 tested, 0.56% active; also: nearly all actives have a fitted effect of over 70% in size
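AlphaScreen: HP1-beta (50 nM) preformed 30 min with biotin-H3(1-18)K9me3 peptide (50 nM) in PBS pH 7.4, 0.01% Tween-20. Compound added for 30 min at RT, then streptavidin donor/nickel chelate acceptor beads (10 ug/mL) for 30 min.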
L3MBTL1 block: inhibitors of human L3MBTL1; Potency, µM (top dose mostly 57.1 µM), for the others: at the highest dose activity, negative = inhibition, actives largely listed as inhibitors; Q9Y468; 230,000 tested, 0.66% active; AlphaScreen L3MBTL1–H3K9me1 peptide binding; also: % is scaled to controls: 0 for no effect and ±100 for the full control effect; nearly all actives have a fitted effect of over 60% in size
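L3MBTL1 50 nM + b-AHA-H3(1-15)K9me1 75 nM, 30 min RT; compound added, 30 min RT; streptavidin donor/Ni-chelate acceptor beads 10 ug/mL each final, 30 min RT dark; AlphaScreen read.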
VDR inh: blocks the human vitamin D receptor; P11473; VDR-SRC2-3 peptide fluorescence polarization, 2 h; Potency, µM, for inactives: max response, negative = inhibition, hits mostly inhibitors; 400,000 tested, 0.93% active; also: % is scaled to controls: 0 for no effect and ±100 for the full control effect
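Compounds are added to VDR with labelled SRC2-3 coactivator peptide and held 2 h at room temperature. Inhibition of the VDR–peptide interaction is then read as a change in fluorescence polarization.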
JMJD2A Tudor: inhibitors of human JMJD2A Tudor domain; Potency, µM (series often up to 114 µM), for inactives: top-dose activity change, negative = inhibition, usual class: inhibitors; 390,000 tested, 4.4% active; AID 504339; AlphaScreen JMJD2A-Tudor / H3K4me3 peptide binding; O75164; also: % is scaled to controls: 0 for no effect and ±100 for the full control effect; nearly all actives have a fitted effect of over 50% in size
Target sequence (O75164 whole entry, looked up, the tested form may be a part): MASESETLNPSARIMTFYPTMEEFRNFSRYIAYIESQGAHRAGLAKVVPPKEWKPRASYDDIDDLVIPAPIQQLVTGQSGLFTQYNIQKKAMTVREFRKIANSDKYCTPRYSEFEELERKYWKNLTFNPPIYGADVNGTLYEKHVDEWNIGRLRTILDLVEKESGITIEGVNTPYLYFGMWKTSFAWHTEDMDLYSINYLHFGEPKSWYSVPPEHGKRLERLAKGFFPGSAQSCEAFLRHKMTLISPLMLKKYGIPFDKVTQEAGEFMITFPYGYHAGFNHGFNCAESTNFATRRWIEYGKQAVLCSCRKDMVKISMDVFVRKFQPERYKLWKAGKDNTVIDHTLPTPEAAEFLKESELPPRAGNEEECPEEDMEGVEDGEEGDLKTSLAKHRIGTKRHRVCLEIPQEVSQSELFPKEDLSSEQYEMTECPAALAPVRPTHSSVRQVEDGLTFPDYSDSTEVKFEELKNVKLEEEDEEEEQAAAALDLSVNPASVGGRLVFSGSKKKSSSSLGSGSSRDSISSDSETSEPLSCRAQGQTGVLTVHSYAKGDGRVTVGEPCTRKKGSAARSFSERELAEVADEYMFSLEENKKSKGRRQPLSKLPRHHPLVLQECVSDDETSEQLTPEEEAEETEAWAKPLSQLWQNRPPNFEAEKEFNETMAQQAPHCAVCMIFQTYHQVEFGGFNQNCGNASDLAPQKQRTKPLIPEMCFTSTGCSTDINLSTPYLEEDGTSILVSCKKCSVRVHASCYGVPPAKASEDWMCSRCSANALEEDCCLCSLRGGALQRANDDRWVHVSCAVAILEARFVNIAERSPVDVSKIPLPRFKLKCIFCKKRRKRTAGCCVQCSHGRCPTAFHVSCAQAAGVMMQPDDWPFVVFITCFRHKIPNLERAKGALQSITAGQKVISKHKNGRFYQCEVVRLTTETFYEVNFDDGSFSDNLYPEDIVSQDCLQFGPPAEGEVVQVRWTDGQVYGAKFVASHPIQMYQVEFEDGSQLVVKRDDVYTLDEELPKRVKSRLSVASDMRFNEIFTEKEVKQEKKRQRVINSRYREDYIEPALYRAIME
An asterisk follows results filed as active; ? = inconclusive; . = no result shown; ! = a repeat was not active; [ ] = dose if it differs, or a comment. Calls follow the shape of the dose curve; as a rule, active = well fitted curve in the direction sought with a large enough effect; inconclusive = small, poorly fitted or top-dose-only effect, or another doubt; inactive = no such curve, though single readings can be large; an effect the other way counts as inactive or inconclusive. Potency is read from the fitted curve at half-maximal effect.

SMILES	BAZ2B block	PLK1 PBD inh	HP1b chromo inh	L3MBTL1 block	VDR inh	JMJD2A Tudor
CC(=O)c1cccc(OCC(O)CN2CC=C(c3ccccc3)CC2)c1 (configuration not stated)	71µM*	-3%	-35%	1%	-6%	2.8µM*
Oc1ccc2c3c1O[C@H]1c4oc5ccccc5c4C[C@]4(O)[C@H](C2)N(CC2CC2)CC[C@@]314	.	.	.	.	0%	.
O=[N+]([O-])c1ccc(N2CCCC2)c(F)c1Br	-32%	-1%	8%	-18%	7%	-18%
CN1CCC2(CC1)CCN(C(=O)Oc1ccccc1)CC2	.	.	.	.	9%	.
Cc1ccc(/C=C2\C(=O)NC(=O)N(CCc3ccc(F)cc3)C2=O)s1	-11%	0.27µM*	31%	.	?	-2%
O=C(Nc1ccc(Cl)c(C(F)(F)F)c1)NC1CC2CCCC(C1)N2Cc1ccccc1 (configuration not stated)	-26%	3%	43%	.	3%	-8%
CC1(C)c2[nH]c3ccccc3c2C[C@H]2C(=O)N(Cc3ccccc3F)C(=O)N21	.	.	-14%	.	-11%	?
Cc1cc(-c2nc3ncccc3o2)ccc1NC(=O)c1ccccc1Br	6%	.	48%	.	7%	4%
O=C(Cn1c(=O)n(Cc2ccccc2)c(=O)c2sc3ccccc3c21)NCc1ccccc1Cl	-32%	.	63%	.	9%	-5%
CCOC(=O)c1cnc2c(ccc3ccccc32)c1Nc1ccc(C(C)=O)cc1	2%	.	31%	.	2%	-13%
CCCCC/C=C\C/C=C\C/C=C\C/C=C\CCCC(=O)NCCO	.	.	.	.	71µM*!	.
C=CCN1CCC2(C)c3cc(O)ccc3C[C@H]1[C@H]2C	.	.	.	.	-1%	.
CCn1c(O)c(C(c2ccccn2)c2c(O)n(CC)c(=S)[nH]c2=O)c(=O)[nH]c1=S	32µM*	-6%	21%	-3%	-8%	4µM*
Cc1c(C=C2C(=O)N(C)C(=S)N(C)C2=O)c2ccccc2n1CC(=O)NCC1CCCO1 (configuration not stated)	?	2.7µM*	-5%	.	?	-27%
C=CCSc1nnc(NC(=O)c2ccc(Cl)nc2)s1	-26%	-11%	73%	.	-17%	-1%
C[N+]1(C)C2CCC1CC(OC(=O)c1c[nH]c3ccccc13)C2 (configuration not stated)	-31%	4%	27%	9%	7%	50µM*
N#CC1=C(N)Oc2n[nH]c(-c3cccs3)c2C1c1ccsc1 (configuration not stated)	?	27µM*	14%	-13%[11.4 µM]	8%	-27%
CC1CCCCC1n1c(-c2cccnc2)n[nH]c1=S (configuration not stated)	-6%	-4%	54%	8%	2%	7.1µM*
CCN(CC)c1ccc(CN(C)CCc2ccc(OC)c(OC)c2)cc1	45µM*	-5%	?	-4%	11%	10µM*
COc1cc([C@@H]2c3cc4c(cc3[C@@H](O)C3COC(=O)C32)OCO4)cc(OC)c1O (some centres not stated)	.	.	29%	.	-4%	-12%
CSc1ccc(CN2CCN(Cc3ccccc3Cl)CC2)cc1	18µM*	-9%	?	-10%	-10%	5µM*
CCCCC/C=C\C/C=C\C/C=C\C/C=C\CCCC(=O)NCCc1ccc(O)c(O)c1	.	.	.	.	40µM*!	.
N#Cc1c(/N=C/c2c(O)n(Cc3ccco3)c(=O)[nH]c2=O)sc2c1CCCC2	?	24µM*	-23%	14µM*	79µM*	79µM*
CCOc1ccc(NCc2cccn2-c2nnc(N3CCC(C(=O)NCC(C)c4ccccc4)CC3)s2)cc1 (configuration not stated)	-30%	.	11%	.	4%	?
Cn1c(=O)oc2cc(S(=O)(=O)N3CCCC(C(=O)N4CCN(c5ccc(Cl)cc5)CC4)C3)ccc21 (configuration not stated)	-3%	.	42%	.	2%	-12%
COc1cccc(CN2CCc3nc(N4CCN(c5ncccn5)CC4)ncc3C2)c1	40µM*	.	-7%	.	9%	63µM*
